This is an account of results in PubChem BioAssay AID1346378 (National Center for Advancing Translational Sciences (NCATS), 2018).

Out of some 420,000 compounds screened, about 540 (0.13%) were called active. Cut-off read from the data, not from the text of the source: active = activity change below about -50%; inconclusive = mostly about -30% to -49%; inactive = weaker than that. The sample as a whole holds a higher share of actives than the screen did.

Sequence of Phosphatidylinositol 4-kinase type 2-alpha (Homo sapiens) (Q9BTU6 whole entry, looked up): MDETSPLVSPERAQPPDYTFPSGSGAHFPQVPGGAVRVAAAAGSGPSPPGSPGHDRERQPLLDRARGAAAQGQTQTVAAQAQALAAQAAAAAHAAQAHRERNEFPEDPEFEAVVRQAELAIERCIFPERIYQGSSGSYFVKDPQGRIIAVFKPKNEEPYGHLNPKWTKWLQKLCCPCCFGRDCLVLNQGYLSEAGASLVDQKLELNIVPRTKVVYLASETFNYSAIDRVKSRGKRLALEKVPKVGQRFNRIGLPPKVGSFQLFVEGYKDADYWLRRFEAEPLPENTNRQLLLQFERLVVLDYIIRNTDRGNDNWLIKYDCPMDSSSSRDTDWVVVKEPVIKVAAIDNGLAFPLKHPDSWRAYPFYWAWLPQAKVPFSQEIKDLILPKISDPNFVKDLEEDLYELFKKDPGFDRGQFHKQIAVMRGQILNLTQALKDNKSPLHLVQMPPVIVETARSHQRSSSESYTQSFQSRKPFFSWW

This assay has as its target Phosphatidylinositol 4-kinase type 2-alpha (Homo sapiens) (UniProt Q9BTU6). Put plainly: qHTS for small molecular inhibitors of PI4K2A.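 For activity change, negative = inhibition: -100% = wells without enzyme as full effect.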 The conditions noted are these: purified PI4K2A, ADP-Glo luminescence, 1 h; at 76.9 µM, hits give low values. An excerpt: The phosphatidylinositol 4-phosphate (PI4P) is emerging as a key regulator of lipid transfer in ER-membrane contact sites. The four different phosphatidylinositol 4-kinase (PI4K) enzymes generate PI4P in different membrane compartments supporting distinct cellular processes many of which are crucial for the maintenance of cellular integrity but also hijacked by intracellular pathogens. The goal of this screening project is to search for small molecular inhibitors of PI4K2A based on a high throughput screening strategy.The ADP-Glo assay was used as a starting point to develop a miniaturized version for HTS applications. To implement the HTS screen, the PI4K ADP-Glotrade mark Kinase assay (Promega, V9102) was miniaturized for the 1536-well format used at NCGC.
For the robotic screening, the ADP-Glo assay using the ADP-Glotrade mark Kinase Assay kit from Promega was miniaturized and optimized on 1536-well white solid bottom plates (Greiner Bio-one). The substrate, 1.2 mM PI, prepared in the assay buffer (40mM Tris pH7.5, 20mM MgCl2, 1mM EGTA, 0.4% Triton X-100, 0.5mM DTT, 0.5mg/ml BSA) and PI4K2A enzyme, diluted also in the assay buffer to 4ug/mL, were dispensed onto the plates in equal volumes (1microl/well), pinned with 23 nL/well tested compounds or control followed by dispensation of 1microl/well 300microM ATP. The plates were incubated for one hour. Then, 2 µL/well of ADP-Glo reagent was added and incubated for 40 minutes. Next, 4microL/well of Kinase Detection Buffer was added to the plates and incubated for additional 40 minutes. All incubation steps were performed at ambient temperature. The resulting luminescence signal was measured on Viewlux plate reader (PerkinElmer). Adenosine, a partial non-specific inhibitor, was used as a positive control at 100microM final concentration to assess the assay's quality and plate-to-plate reproducibility. We also used "no enzyme" control to gauge the assay's maximal potential inhibition (IC100).
For the compound `CCC(=O)c1ccc(OCC(=O)N2CCN(CC(=O)Nc3ccc(C)cc3)CC2)cc1`, the activity change, negative = inhibition is -4.83% (inactive). The same measure for `C=CCN1C(=O)NC(=O)/C(=C/c2ccc(OCC(=O)Nc3ccc(C)cc3)cc2)C1=O`: -53.5% (active); for `CCCOC(=O)c1cncn1C(C)c1ccccc1` (stereo not given): -0.694% (inactive). With `CO[C@]12CC[C@@]3(C[C@@H]1[C@](C)(O)C(C)(C)C)[C@@H]1Cc4ccc(O)c5c4[C@@]3(CCN1CC1CC1)[C@H]2O5`, the activity change, negative = inhibition result was “inactive”. As for `C=CCN(CC=C)C(=O)Nc1ccc(OCC)cc1`, the activity change, negative = inhibition is 7.59% (inactive).
